From PubChem BioAssay (NCI)
The panel holds about 83,000 compounds, 20% with a hit somewhere; the sample as a whole holds those more often.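 The endpoint reported here, percent growth, reads 100 for growth as untreated, 0 for no net growth and -100 for all cells dead.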 Values without a mark were called inactive. Activity calls are given as the source filed them. Rule for the calls: active = growth percent below 10; inactive = the rest.

How the values were obtained:
Test in all cases: NCI-60 one-dose screen, 48 h (100 = growth as untreated, 0 = no growth, -100 = all killed)
Conditions in all cases: 10 µM unless noted
T-47D breast = system: T-47D breast
BT-549 breast = system: BT-549 breast
MDA-MB-435 melanoma = system: MDA-MB-435 melanoma
SW-620 colon = system: SW-620 colon
MCF7 breast = system: MCF7 breast
HCT-116 colon = system: HCT-116 colon
HCC-2998 colon = system: HCC-2998 colon
KM12 colon = system: KM12 colon
MDA-MB-468 breast = system: MDA-MB-468 breast

O=C1/C(=C/c2cccc3c2OCO3)Cc2c(F)cc(Br)cc21
growth (T-47D breast): 95.2%
growth (BT-549 breast): 123%
growth (MDA-MB-435 melanoma): 104%
growth (SW-620 colon): 114%
growth (MCF7 breast): 84.2%
growth (HCT-116 colon): 104%
growth (HCC-2998 colon): 117%
growth (KM12 colon): 110%
growth (MDA-MB-468 breast): 105%

O=C(CSc1nc2sc3c(c2c(=O)n1-c1ccc(Cl)cc1)CCCC3)NNC(=O)c1ccc(Br)cc1
growth (T-47D breast): 58.5%
growth (BT-549 breast): 74.5%
growth (MDA-MB-435 melanoma): 97.3%
growth (SW-620 colon): 76.1%
growth (MCF7 breast): 54.1%
growth (HCT-116 colon): 64%
growth (HCC-2998 colon): 108%
growth (KM12 colon): 96.6%
growth (MDA-MB-468 breast): 69.7%

CN(C)c1nc(NCCNS(=O)(=O)c2ccc(C3=Nc4c(N)nc(N)nc4NC(c4ccc(C(F)(F)F)cc4)C3)cc2)nc(N2CCOCC2)n1 (stereo not drawn)
growth (T-47D breast): 24.7%
growth (BT-549 breast): 1.02% (active)
growth (MDA-MB-435 melanoma): 44.3%
growth (SW-620 colon): 54.7%
growth (MCF7 breast): 21.8%
growth (HCT-116 colon): 17.1%
growth (HCC-2998 colon): 27.3%
growth (KM12 colon): 47.8%
growth (MDA-MB-468 breast): 5.66% (active)

CS(=O)(=O)Nc1cncc(-c2ccc3ncnc(NCc4ccccc4)c3c2)c1
growth (T-47D breast): 3.96% (active)
growth (BT-549 breast): 2.92% (active)
growth (MDA-MB-435 melanoma): 55.1%
growth (SW-620 colon): 38.9%
growth (MCF7 breast): 9.82% (active)
growth (HCT-116 colon): 19.1%
growth (HCC-2998 colon): 45.9%
growth (KM12 colon): 65.5%
growth (MDA-MB-468 breast): -34% (active)

Nc1nnc(-c2cncc(Br)c2)c(-c2c[nH]c3ccc(Cl)cc23)n1
growth (T-47D breast): 34.4%
growth (BT-549 breast): 95.7%
growth (MDA-MB-435 melanoma): 35%
growth (SW-620 colon): 82.8%
growth (MCF7 breast): 75.1%
growth (HCT-116 colon): 73.7%
growth (HCC-2998 colon): 88.8%
growth (KM12 colon): 74.5%
growth (MDA-MB-468 breast): 59.4%

O=C(N/N=C/c1ccc(B(O)O)s1)c1[nH]c2ccc(Br)cc2c1-c1ccccc1
growth (T-47D breast): -77% (active)
growth (BT-549 breast): -76.2% (active)
growth (MDA-MB-435 melanoma): -75.1% (active)
growth (SW-620 colon): -74% (active)
growth (MCF7 breast): -67.1% (active)
growth (HCT-116 colon): -62.9% (active)
growth (HCC-2998 colon): -97.7% (active)
growth (KM12 colon): -36.5% (active)
growth (MDA-MB-468 breast): -95.9% (active)

COc1c(B(O)O)cc(F)cc1-c1nc2c(F)cc3[nH]ncc3c2c2c1CCCC2
growth (T-47D breast): 33.7%
growth (BT-549 breast): -62.2% (active)
growth (MDA-MB-435 melanoma): 31%
growth (SW-620 colon): 0.792% (active)
growth (MCF7 breast): -2.86% (active)
growth (HCT-116 colon): 4.76% (active)
growth (HCC-2998 colon): 20.1%
growth (KM12 colon): 7.55% (active)
growth (MDA-MB-468 breast): -11% (active)

CCN1CCN(Cc2ccc(C(=O)Nc3cccc(Nc4ccc5c(OC)cccc5n4)c3)cc2C(F)(F)F)CC1
growth (T-47D breast): -71.4% (active)
growth (BT-549 breast): -94% (active)
growth (MDA-MB-435 melanoma): -94.9% (active)
growth (SW-620 colon): 7.01% (active)
growth (MCF7 breast): -89.1% (active)
growth (HCT-116 colon): -56.4% (active)
growth (HCC-2998 colon): -94% (active)
growth (KM12 colon): -37.6% (active)
growth (MDA-MB-468 breast): -94.7% (active)

Cc1ccc(N=Nc2c(N)nn3c(-c4cc5cc(Br)ccc5oc4=O)ccnc23)cc1
growth (T-47D breast): 56.4%
growth (BT-549 breast): 53%
growth (MDA-MB-435 melanoma): 113%
growth (SW-620 colon): 107%
growth (MCF7 breast): 51.1%
growth (HCT-116 colon): 44.5%
growth (HCC-2998 colon): 87.1%
growth (KM12 colon): 72.4%
growth (MDA-MB-468 breast): 73.5%

N/C(=N\c1nc2ccc([N+](=O)[O-])cc2s1)NC(=O)Nc1ccccc1Cl
growth (T-47D breast): 26.2%
growth (BT-549 breast): 25.9%
growth (MDA-MB-435 melanoma): 5.83% (active)
growth (SW-620 colon): 21.4%
growth (MCF7 breast): 36.5%
growth (HCT-116 colon): -2.76% (active)
growth (HCC-2998 colon): 86.6%
growth (KM12 colon): 38.6%
growth (MDA-MB-468 breast): 0% (active)

COc1ccc(N=Nc2c(N)nn3c(-c4ccc([N+](=O)[O-])cc4)ccnc23)cc1
growth (T-47D breast): 81.6%
growth (BT-549 breast): 94%
growth (MDA-MB-435 melanoma): 107%
growth (SW-620 colon): 98.4%
growth (MCF7 breast): 95.3%
growth (HCT-116 colon): 97.9%
growth (HCC-2998 colon): 113%
growth (KM12 colon): 102%
growth (MDA-MB-468 breast): 105%

CCOc1ccccc1[C@H]1C(C(=O)c2ccc(Cl)cc2)C2(N[C@@H]1c1ccccc1)C(=O)Nc1ccc(Cl)cc12 (stereo partly drawn)
growth (T-47D breast): 19.9%
growth (BT-549 breast): 9.4% (active)
growth (MDA-MB-435 melanoma): 24.1%
growth (SW-620 colon): 38.1%
growth (MCF7 breast): 5.27% (active)
growth (HCT-116 colon): 11.1%
growth (HCC-2998 colon): 20.4%
growth (KM12 colon): 24.2%
growth (MDA-MB-468 breast): 4.39% (active)

COc1c(B(O)O)cccc1-c1nc2ccc3cn[nH]c3c2c2c1CCCC2
growth (T-47D breast): 70.6%
growth (BT-549 breast): 30.7%
growth (MDA-MB-435 melanoma): 84.2%
growth (SW-620 colon): 53.6%
growth (MCF7 breast): 60.5%
growth (HCT-116 colon): 28.8%
growth (HCC-2998 colon): 86.9%
growth (KM12 colon): 62.3%
growth (MDA-MB-468 breast): 10.5%

Cc1ccc(C(C)C)cc1Oc1cccc(-c2c(-c3ccc(C(F)(F)F)cc3)ncn2C2CCNCC2)n1
growth (T-47D breast): -83.6% (active)
growth (BT-549 breast): -98.6% (active)
growth (MDA-MB-435 melanoma): -93.4% (active)
growth (SW-620 colon): -85.5% (active)
growth (MCF7 breast): -85.3% (active)
growth (HCT-116 colon): -94.3% (active)
growth (HCC-2998 colon): -85.4% (active)
growth (KM12 colon): -79.5% (active)
growth (MDA-MB-468 breast): -90.3% (active)

Clc1ccc(Nc2nnc(-c3c[nH]c4ccccc34)o2)cc1
growth (T-47D breast): 42%
growth (BT-549 breast): 63.7%
growth (MDA-MB-435 melanoma): 25%
growth (SW-620 colon): 86.1%
growth (MCF7 breast): 38.3%
growth (HCT-116 colon): 79.5%
growth (HCC-2998 colon): 74.5%
growth (KM12 colon): 36%
growth (MDA-MB-468 breast): -20.5% (active)

Cc1ccc(Nc2nnc(-c3c[nH]c4ccccc34)o2)c(C)c1
growth (T-47D breast): 44.3%
growth (BT-549 breast): 29.6%
growth (MDA-MB-435 melanoma): -41.8% (active)
growth (SW-620 colon): 30.9%
growth (MCF7 breast): 14.3%
growth (HCT-116 colon): 1.32% (active)
growth (HCC-2998 colon): -13.6% (active)
growth (KM12 colon): 7.83% (active)
growth (MDA-MB-468 breast): -17% (active)

Cc1nn(-c2ccccc2)c2nc(C)n(C(=O)N/N=C/c3cccc([N+](=O)[O-])c3)c(=O)c12
growth (T-47D breast): 91.4%
growth (BT-549 breast): 155%
growth (MDA-MB-435 melanoma): 96.5%
growth (SW-620 colon): 103%
growth (MCF7 breast): 77.1%
growth (HCT-116 colon): 87.5%
growth (HCC-2998 colon): 113%
growth (KM12 colon): 100%
growth (MDA-MB-468 breast): 73.1%

Cc1cc(C)c2[nH]c(=O)c(C(c3nnnn3Cc3ccc4c(c3)OCO4)N3CCN(C)CC3)cc2c1 (stereo not drawn)
growth (T-47D breast): 112%
growth (BT-549 breast): 106%
growth (MDA-MB-435 melanoma): 106%
growth (SW-620 colon): 110%
growth (MCF7 breast): 101%
growth (HCT-116 colon): 105%
growth (HCC-2998 colon): 121%
growth (KM12 colon): 105%
growth (MDA-MB-468 breast): 113%

CCCCCCCCCCCCCCCCCC(=O)Nc1ccc(OC)cc1
growth (T-47D breast): 108%
growth (BT-549 breast): 108%
growth (MDA-MB-435 melanoma): 115%
growth (SW-620 colon): 103%
growth (MCF7 breast): 93.3%
growth (HCT-116 colon): 102%
growth (HCC-2998 colon): 122%
growth (KM12 colon): 101%
growth (MDA-MB-468 breast): 99.8%

Cc1ccc2c(c1)nc(-c1ccccc1)n2CC(=O)N=Nc1c(O)[nH]c2ccc(Cl)cc12
growth (T-47D breast): -79.4% (active)
growth (BT-549 breast): -72% (active)
growth (MDA-MB-435 melanoma): -14.2% (active)
growth (SW-620 colon): 0.844% (active)
growth (MCF7 breast): -64% (active)
growth (HCT-116 colon): -82.5% (active)
growth (HCC-2998 colon): -71.3% (active)
growth (KM12 colon): -56.2% (active)
growth (MDA-MB-468 breast): -70.2% (active)

CC1CCc2c(sc3nc(SCC(=O)c4cccc(Br)c4)n(-c4ccccc4)c(=O)c23)C1 (stereo not drawn)
growth (T-47D breast): 15.9%
growth (BT-549 breast): 78.5%
growth (MDA-MB-435 melanoma): 29.5%
growth (SW-620 colon): 28.5%
growth (MCF7 breast): 56.9%
growth (HCT-116 colon): 2.87% (active)
growth (HCC-2998 colon): 60.6%
growth (KM12 colon): 89.6%
growth (MDA-MB-468 breast): 29.6%

CC(C)CN1C(=O)/C(=C\C(=O)c2cc3ccccc3oc2=O)c2ccccc21
growth (T-47D breast): 44.7%
growth (BT-549 breast): 111%
growth (MDA-MB-435 melanoma): 98.8%
growth (SW-620 colon): 41%
growth (MCF7 breast): 58.1%
growth (HCT-116 colon): 91.2%
growth (HCC-2998 colon): 118%
growth (KM12 colon): 103%
growth (MDA-MB-468 breast): 32.6%

c1ccc(CSc2nnc(-c3ccc4nc(-c5ccccc5)[nH]c4c3)o2)cc1
growth (T-47D breast): 15.4%
growth (BT-549 breast): 35.4%
growth (MDA-MB-435 melanoma): 9.59% (active)
growth (SW-620 colon): 10%
growth (MCF7 breast): 1.53% (active)
growth (HCT-116 colon): 2.99% (active)
growth (HCC-2998 colon): 62%
growth (KM12 colon): 55%
growth (MDA-MB-468 breast): 2.91% (active)

COc1c2c(c(Br)c3c1C(CCc1ccccc1)N(C)CC3)OCO2 (stereo not drawn)
growth (T-47D breast): 33.6%
growth (BT-549 breast): 3.17% (active)
growth (MDA-MB-435 melanoma): 13.9%
growth (SW-620 colon): 11.9%
growth (MCF7 breast): 18.6%
growth (HCT-116 colon): 11%
growth (HCC-2998 colon): 27.4%
growth (KM12 colon): 11.4%
growth (MDA-MB-468 breast): 41.8%

COc1ccc(-c2cc(-c3ccccc3)c(C#N)c(=O)[nH]2)cc1S(N)(=O)=O
growth (T-47D breast): 102%
growth (BT-549 breast): 89.5%
growth (MDA-MB-435 melanoma): 102%
growth (SW-620 colon): 102%
growth (MCF7 breast): 103%
growth (HCT-116 colon): 103%
growth (HCC-2998 colon): 122%
growth (KM12 colon): 103%
growth (MDA-MB-468 breast): 102%

COc1ccc(N=Nc2c(N)nn3c(-c4ccc(OC)c(OC)c4)ccnc23)cc1
growth (T-47D breast): 62%
growth (BT-549 breast): 65.6%
growth (MDA-MB-435 melanoma): 81.9%
growth (SW-620 colon): 95.2%
growth (MCF7 breast): 84.9%
growth (HCT-116 colon): 72.5%
growth (HCC-2998 colon): -35.9% (active)
growth (KM12 colon): 97.9%
growth (MDA-MB-468 breast): 80.2%

Cc1cc(C(NC(=O)CCCCCNc2cccc3c2C(=O)N(C2CCC(=O)CC2=O)C3=O)c2cccc(N(C)C)c2)c(O)c2ncccc12 (stereo not drawn)
growth (T-47D breast): 4.11% (active)
growth (BT-549 breast): -8.92% (active)
growth (MDA-MB-435 melanoma): 36.1%
growth (SW-620 colon): 23.7%
growth (MCF7 breast): 10.9%
growth (HCT-116 colon): 13.8%
growth (HCC-2998 colon): 14.6%
growth (KM12 colon): 15.3%
growth (MDA-MB-468 breast): -24.4% (active)
